Reference: PubChem BioAssay AID504332 (National Center for Advancing Translational Sciences (NCATS), 2011)
Screen size: about 350,000 compounds; about 31,000 (8.9%) were called active. About 15% were inconclusive and are not listed. What follows is part of a selection rich in actives, with near analogues and random picks from the rest. Unmarked numbers belong to inactive results. Calls follow the shape of the dose curve; as a rule, active = well fitted inhibition curve with a large enough effect; inconclusive = small, poorly fitted or top-dose-only effect; inactive = no such curve, though single readings can be large or run the other way.

Biological target: Histone-lysine N-methyltransferase EHMT2 (Homo sapiens) (UniProt Q96KQ7)
Sequence (Q96KQ7 913-1193 limits assumed): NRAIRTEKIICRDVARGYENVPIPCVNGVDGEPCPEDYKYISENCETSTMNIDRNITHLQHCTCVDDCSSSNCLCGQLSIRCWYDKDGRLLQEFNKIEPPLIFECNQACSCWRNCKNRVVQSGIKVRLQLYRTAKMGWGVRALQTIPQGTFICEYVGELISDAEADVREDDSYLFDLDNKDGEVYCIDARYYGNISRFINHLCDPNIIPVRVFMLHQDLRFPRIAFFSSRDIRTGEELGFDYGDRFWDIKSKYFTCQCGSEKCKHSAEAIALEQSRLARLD
Experiment: qHTS Assay for Inhibitors of Histone Lysine Methyltransferase G9a; also: nearly all actives have a fitted effect of over 75% in size
Settings: G9a H3K9 monomethylation, AlphaScreen, 2 h; series mostly up to 59 µM; activity, negative = inhibition: at the top concentration
Method in brief: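 Signal arises when biotinylated H3K9 peptide, once monomethylated, bridges streptavidin donor and antibody-captured acceptor beads. Enzyme at 20 nM was preincubated 15 min with test compounds; peptide 500 nM and SAM 20 uM then reacted for 2 h.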
% is scaled to controls: 0 for no effect and ±100 for the full control effect; potency is read from the fitted curve at half-maximal effect.

Row | SMILES | activity, negative = inhibition | Potency
1 | Cc1ccc2oc(=O)c3cnn(CC(=O)N4CCN(c5cccc(Cl)c5)CC4)c3c2c1 | -0.798% | 
2 | O=C(CN1CCSCC1)N/N=C/c1ccc(Cl)cc1 |  | 11.2 µM (active)
3 | Cc1cccc(Cn2c(=O)n(CCC(=O)NCCc3ccc(Cl)cc3)c(=O)c3sccc32)c1 | -34.7% | 
4 | Cc1ccccc1CSCCNC(=O)C1CCN(S(=O)(=O)Cc2ccccc2)CC1 | -6.76% | 
5 | COc1ccc(CNc2nc(-c3ccccc3)nn2C(=O)c2ccccc2OC)cc1 | 17% | 
6 | Cc1cc2c(c(=O)n1Cc1ccccc1)C1O[C@](CCCCN3C(=O)c4ccccc4C3=O)(Cc3ccccc31)O2 | -0.249% [at 2.33 µM] | 
7 | COCC1CCN(C(=O)c2ccc3oc(Cc4ccccc4)nc3c2)C1 (configuration not stated) | -80% [at 102 µM] | 
8 | COc1ccc(Cl)cc1NC(=O)C(C)Sc1nc2c(c(=O)[nH]1)CCCC2 (configuration not stated) | -28.6% | 
9 | CCOc1ccc(N(CC)S(=O)(=O)N2CCCC(C(=O)NCc3ccc(SC)cc3)C2)cc1 (configuration not stated) | -30.4% | 
10 | CC1CCN(CC(O)COc2ccc(C(=O)c3ccccc3)cc2)CC1 (configuration not stated) | 3.75% [at 0.501 µM] | 
11 | CCCCN(CC)CCCNC(=O)Cn1ncc2c([nH]c3ccc(C)cc32)c1=O | -32.3% | 
12 | COc1ccc(-c2nc(C)c(CCNC(=O)c3ccc(C(F)(F)F)cc3)s2)cc1OC | -3.85% | 
13 | Cc1ccc(C(=O)Nc2nnc(-c3cccs3)s2)cc1C | -1.27% [at 12.7 µM] | 
14 | Cc1cc(C(=O)N/N=C/c2ccccn2)c2ccccc2n1 |  | 12.6 µM (active)
15 | CCOC(=O)c1ccc(NC2Nc3cc(C)nn3S2)cc1 (configuration not stated) |  | 3.16 µM (active)
16 | COC(=O)C1=C(C)N(c2ccc(Br)cc2)C(=O)/C1=C\c1ccco1 | -24.3% | 
17 | CCOc1ccc(N/C=C/C(=O)c2cc(OC)c(OC)c(OC)c2)cc1 | -10.6% [at 0.501 µM] | 
18 | CS(=O)(=O)N(CC(=O)Nc1ccc(F)cc1F)c1cccc([N+](=O)[O-])c1 | 1.69% | 
19 | Cc1noc(NS(=O)(=O)c2ccc(N/C=C/C(=O)c3ccccc3)cc2)c1C | -38.3% [at 2.33 µM] | 
20 | COCCCn1c(SCC(=O)Nc2ccccc2)nnc1-c1ccncc1 | 19.9% | 
21 | Cc1ccccc1NC(=S)NNC(=O)c1cccc(Br)c1 | -38% [at 102 µM] | 
22 | CN1c2ccc(Cl)cc2-c2nc(SCC(=O)Nc3cc(F)ccc3F)ncc2S1(=O)=O | 2.07% | 
23 | CN(CC(=O)Nc1cccc(F)c1)CC(=O)Nc1cccc([N+](=O)[O-])c1 | -15.7% | 
24 | Cc1ccc(C(=O)N2c3ncnn3C3(CCCCC3)[C@@H]3CCCC[C@@H]32)cc1 | -3.48% | 
25 | N#Cc1ccsc1NC(=O)CN1CCN(S(=O)(=O)c2cc(Cl)ccc2Cl)CC1 |  | 50.1 µM (active)

Row | SMILES | activity, negative = inhibition | Potency
26 | OCC[C@H]1C[C@@H](O)[C@H](O)[C@]2(OCCCc3ccccc32)O1 | -3% [at 12.7 µM] | 
27 | Cc1cccc(-n2ncc(C(=O)N3CCC(C)CC3)c2C2CCN(C(=O)OC(C)(C)C)CC2)c1 | -23.8% | 
28 | Cc1onc(-c2ccccc2)c1C(=O)NNC(=S)NC(=O)c1ccc(F)cc1 |  | 31.6 µM (active)
29 | CSc1nnc(-c2ccncc2)n1CCCN1CCCC1=O |  | 50.1 µM (active)
30 | CC(=O)c1c(C)[nH]c(C(=O)CN2C(=O)NC(C)(C)C2=O)c1C | 3.15% [at 0.501 µM] | 
31 | Cc1ccc(NC2(C#N)C(=O)Nc3ccccc32)cc1 (configuration not stated) | -25.6% [at 2.33 µM] | 
32 | CC(=O)c1cccc(NC(=O)C2COc3ccccc3O2)c1 (configuration not stated) | 19.1% [at 102 µM] | 
33 | Cn1c(Nc2ccccc2)cc(=O)n(C)c1=O | 61.9% [at 102 µM] | 
34 | CCn1c(CSCc2c(Cl)cccc2Cl)n[nH]c1=S |  | 2.82 µM (active)
35 | CCOC(=O)C1(Cc2ccccc2C)CCCN(C(=O)c2ccc(COC)o2)C1 (configuration not stated) | -36.1% [at 102 µM] | 
36 | CC(C)C(=O)N1CCN(CCN=CC2=C(O)CC(c3ccco3)CC2=O)CC1 (configuration not stated) |  | 50.1 µM (active)
37 | Cc1cccnc1CC(C)NC(=O)c1cc(COc2cncc(Cl)c2)on1 (configuration not stated) | 49.6% [at 102 µM] | 
38 | C[C@H](OC(=O)n1ccnc1)[C@@H]1O[C@@]2(C)CCC[C@@H]1O2 | 9.09% [at 0.501 µM] | 
39 | Cc1ccccc1NC(=S)N(CCCN1CCOCC1)Cc1cccs1 |  | inactive
40 | O=C(CSc1nnc(-c2ccccc2F)o1)Nc1cccc(C(F)(F)F)c1 | -0.739% | 
41 | COc1ccc(OCCC(=O)c2ccc(OC)cc2)cc1 | -34.9% [at 102 µM] | 
42 | COc1ccc(-c2noc(CSc3nc4ccc(C)cc4[nH]3)n2)cc1 | 4.71% | 
43 | COC(=O)c1oc2ccc(Br)cc2c1NC(C)=O | 3.67% | 
44 | CC(OC(=O)/C=C/c1ccccc1)C(=O)NC1CCCCC1C (configuration not stated) | 27.1% [at 12.7 µM] | 
45 | c1cnc(Nc2nc(-c3ccc4ccccc4c3)cs2)nc1 | 27.1% [at 12.7 µM] | 
46 | O=c1c(=O)n(Cc2c(F)cccc2Cl)ccn1Cc1ccccc1 | -38% | 
47 | Cc1ccccc1C(OCC(O)CN1CCCCC1CCO)c1ccccc1 (configuration not stated) | -22.8% [at 102 µM] | 
48 | Cc1cc(C)n2nc(C(=O)OCC(=O)N(C)CC(=O)Nc3ccc(F)cc3)nc2n1 | -2.62% [at 12.7 µM] | 
49 | COc1ccccc1C(=O)NC(CCSC)C(=O)N1CCN(C(C)=O)CC1 (configuration not stated) | 8.08% [at 12.7 µM] | 
50 | O=C(CSCc1ccccc1)Nc1ccccc1 | 2.25% [at 2.33 µM] | 

Row | SMILES | activity, negative = inhibition | Potency
51 | C#CCOc1ccccc1/C=C1/C(=O)ON=C1C | -20.2% [at 102 µM] | 
52 | CCCNC(=O)C1CCN(c2nc3ccc(C)cc3[nH]2)CC1 | -0.986% | 
53 | Cc1cccc(NC(=S)N2CCC(c3nc4ccccc4s3)CC2)c1 | 30.9% [at 0.501 µM] | 
54 | COc1cc(C(=O)N2CCN(C(=O)COc3cccc(C)c3)CC2)cc(OC)c1OC | 3.42% | 
55 | Cc1ccc(C(c2sc3nc(C)nn3c2O)N2CCN(c3ccccc3)CC2)cc1 (configuration not stated) | 15.6% [at 12.7 µM] | 
56 | CN(CCO)S(=O)(=O)c1ccc2c(c1)C(=O)c1cc(S(=O)(=O)N(C)CCO)ccc1-2 | 6.15% [at 0.501 µM] | 
57 | COc1cc2c(cc1OC)[C@@H](Cc1cc(OC)c(OC)c(OC)c1)[N+](C)(CCCOC(=O)CC/C=C/CCC(=O)OCCC[N+]1(C)CCc3cc(OC)c(OC)cc3[C@H]1Cc1cc(OC)c(OC)c(OC)c1)CC2 (some centres not stated) | 6.96% [at 12.7 µM] | 
58 | Cc1ccc(Nc2nc(N3CCOCC3)nc(N3CCOCC3)n2)cc1Cl | 32.7% | 
59 | Cc1[nH]c2ccccc2c1/C=C(/C#N)C(=O)NC(C)C | 6.08% [at 102 µM] | 
60 | COc1cc(/C=N/Nc2ccc(C)cc2)cc(Br)c1O |  | 3.98 µM (active)
61 | O=[N+]([O-])c1ccc(S(=O)(=O)Nc2cccc(-c3ccc(N4CCCC4)nn3)c2)cc1 |  | 10 µM (active)
62 | COc1ccc(C(=O)C2CCCN(Cc3ccc4nonc4c3)C2)c(C)c1 (configuration not stated) | 88.2% [at 102 µM] | 
63 | COc1cccc(OCC(O)CN2CCN(CCO)CC2)c1 (configuration not stated) | 19.4% | 
64 | COc1cc(/C=N\Nc2nc(-c3cccs3)c(NC(C)=O)s2)ccc1O |  | 11.2 µM (active)
65 | COc1cccc(C(=O)NCc2ccc3c(c2)CCN3C(=O)c2ccncc2)c1 | 6% | 
66 | COc1ccccc1Nc1nnc(SC(C)C(=O)NC2CC2)s1 (configuration not stated) | -13.1% [at 12.7 µM] | 
67 | CCCN(C(=O)Cn1cc(S(=O)(=O)N2CCN(c3ccccc3F)CC2)c2ccccc2c1=O)c1cccc(C)c1 | -28.5% | 
68 | O=C(Nc1cccc([N+](=O)[O-])c1)N1CCc2ccccc2C1 | 2.67% [at 102 µM] | 
69 | COc1ccc2c(c1)cc1n2CCN=C1NN |  | 39.8 µM (active)
70 | C[N+](C)(C)CCNC(=O)c1cc[n+](Cc2ccccc2)c(/C=N/O)c1 |  | 10 µM (active)
71 | CCOC(=O)/C=C/C(=O)OCC(=O)NC(c1ccccc1)c1ccccc1 | 0.236% | 
72 | CCOc1ccc(C(=O)CCC(=O)NC2=NCCS2)cc1 | 2.24% [at 0.501 µM] | 
73 | CSc1nn(Cc2cccc(C)c2)c(N)c1S(=O)(=O)c1ccccc1 | -1.54% | 
74 | CCNC(=S)NNC(=O)C1CCN(Cc2ccccc2)CC1 | 2.28% [at 102 µM] | 
75 | Cc1cc(C(=O)NNC(=O)c2ccccc2O)c(C)o1 | 72.2% [at 12.7 µM] | 

Row | SMILES | activity, negative = inhibition | Potency
76 | CC(=O)N1CCCc2cc(S(=O)(=O)N3CCC(C(=O)NCc4ccc(C)cc4)CC3)ccc21 | 14.7% | 
77 | Cc1ccccc1CS(=O)(=O)CC1Nc2ccc(C(=O)NCc3ccc(Cl)cc3)cc2NC1=O (configuration not stated) |  | 10 µM (active)
78 | O=C(CN1CCN(S(=O)(=O)c2ccc(Cl)s2)CC1)N1CCCCC1 | 18.1% [at 2.33 µM] | 
79 | CCc1ccc(CNCc2c(C(=O)O)n(Cc3ccc(F)cc3Cl)c3cc(OC)ccc23)cc1 | -2.34% | 
80 | CC1CCN(C(=S)c2ccc(-c3ccc(Cl)cc3Cl)o2)CC1 |  | 8.91 µM (active)
81 | Cc1ccc(N2CC(c3nnc(Cc4ccccc4Cl)o3)CC2=O)cc1 (configuration not stated) | -22.7% | 
82 | COc1ccccc1NC(=O)c1sc2nc(C)c(C(=O)Nc3ccc(Cl)cc3)c(-c3ccc(Br)cc3)c2c1N | -42% | 
83 | CCN(Cc1ccccc1)Cc1c(O)ccc2c(=O)c(-c3ccc(Cl)cc3Cl)coc12 | -2.39% | 
84 | CCn1c(=N)n(CC(=O)c2cccc(OC)c2)c2ccccc21 |  | 44.7 µM (active)
85 | O=C(Nc1ccc(S(=O)(=O)N2CCCCCC2)cc1)c1c(F)cccc1F | -5.59% [at 12.7 µM] | 
86 | CC(=O)c1c(C)n(-c2ccc(N(C)C)cc2)c2ccc(OCC(N)=O)cc12 |  | 50.1 µM (active)
87 | O=C(COC(=O)c1cccc(Cl)c1)Nc1ccc2[nH]c(=O)[nH]c2c1 | 10.7% [at 2.33 µM] | 
88 | COc1ccc(NCCc2ccccn2)cc1 |  | 39.8 µM (active)
89 | CC1CCN(S(=O)(=O)c2ccc3c(ccn3CCC(=O)NCc3ccc(N(C)C)cc3)c2)CC1 |  | 10 µM (active)
90 | COc1cc(NC(=O)CSC(=S)N2CCCC2)c(OC)cc1Cl | 13.5% [at 2.33 µM] | 
91 | CCS(=O)(=O)Nc1ccc(C(=O)NCCSc2ccccc2)cc1 |  | 79.4 µM (active)
92 | Cc1ccc(-c2csc(N3CCN(c4cc5c(cc4Cl)nc(-c4ccncc4)n5CCOCCO)CC3)n2)cc1 |  | 50.1 µM (active)
93 | Cc1ccc(S(=O)(=O)Nc2nc(CN3CCOCC3)nc3sc(C)c(C)c23)cc1 | 19.1% [at 2.33 µM] | 
94 | Cc1nn(Cc2ccccc2)c(C)c1CNC(=O)c1ccc(F)c(S(=O)(=O)N2CCOCC2)c1 | -14.2% [at 12.7 µM] | 
95 | CCOC(=O)C1CCN(C(=O)/C=C/c2cc(OC)c(OC)c(OC)c2)CC1 | 15.1% | 
96 | CCn1nc(C(=O)NNC(=O)C2CSC3(C)CCC(=O)N23)c2ccccc2c1=O (configuration not stated) | 2.22% [at 12.7 µM] | 
97 | CCn1nc(C(=O)Nc2ccc(N3CCOCC3)cc2)c2ccccc2c1=O | 17.9% [at 12.7 µM] | 
